Shown are actives, neighbours in structure and some others; about 3.8% of the full set was active somewhere.
Epigenetic mod: qHTS Assay for Epigenetic Modulators | mouse C127i GFP locus derepression, cytometry, 30 h | Potency, µM (titrated, usually from 46.1 µM) | 68,000 compounds, 0.09% hits
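Locus derepression in mouse mammary C127i cells whose integrated CMV-GFP reporter is normally silent; GFP expression after 30 h compound treatment was quantified by counting fluorescent cells.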
HBB splice mod: qHTS Assay for Modulators of Hemoglobin Beta Chain Splicing; HBB splicing reporter cell assay, activation; EGFP reporter with mutant IVS2-654 intron; response scale: normalised to 500 nM splice-correcting PNA; AID 925, 2007; 65,000 compounds, 0.06% hits; Potency, µM (doses to about 46.1 µM), hits mostly activators
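Compounds were applied for 2 days to HeLa EGFP-654 cells, 500/well in Optimem with 2% FCS. The reporter's EGFP is disrupted by mis-splicing of beta-globin intron IVS2-654. Readout: summed well GFP fluorescence from 488 nm laser scanning; reference was 500 nM antisense […] 654 PNA.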
HEK293 cAMP ctrl: qHTS Assay for Agonists of the Thyroid Stimulating Hormone Receptor: Activators of Intracellular cAMP Concentrations in Parental HEK 293. parental HEK293 CNG cAMP sensor, membrane potential fluorescence. Potency, µM (highest dose often 57.1 µM), usual class: activators. 73,000 compounds, 2.5% hits. AID 938, 2007; note: nearly all actives have a fitted effect of over 55% in size
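Parental HEK 293 cells stably expressing a modified CNG channel (no TSHR) report cAMP rise as membrane depolarization. Membrane potential dye with 100 uM RO 20-1724 was loaded for 60 min at room temperature, then compound added for 30 min; fluorescence read at 590 nm.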
TSHR agonist: qHTS Assay for Agonists of the Thyroid Stimulating Hormone Receptor; HEK293-CNG-TSHR cells (CNG channel as cAMP sensor), membrane potential dye, cAMP; Thyrotropin receptor (Homo sapiens), P16473; 73,000 compounds, 0.48% hits; Potency, µM (doses to about 57.1 µM), usual class: activators; active = well fitted activation curve with a large enough effect in the main read-out, with a control signal flat, not every such curve was filed as active; inconclusive = small, poorly fitted or top-dose-only effect, or a change in a side signal; inactive = no such curve, though single readings can be large or run the other way; reference of the percent scale not stated here;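 note: the control signal comes from parental cells without the receptor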
Target sequence (P16473 whole entry, looked up): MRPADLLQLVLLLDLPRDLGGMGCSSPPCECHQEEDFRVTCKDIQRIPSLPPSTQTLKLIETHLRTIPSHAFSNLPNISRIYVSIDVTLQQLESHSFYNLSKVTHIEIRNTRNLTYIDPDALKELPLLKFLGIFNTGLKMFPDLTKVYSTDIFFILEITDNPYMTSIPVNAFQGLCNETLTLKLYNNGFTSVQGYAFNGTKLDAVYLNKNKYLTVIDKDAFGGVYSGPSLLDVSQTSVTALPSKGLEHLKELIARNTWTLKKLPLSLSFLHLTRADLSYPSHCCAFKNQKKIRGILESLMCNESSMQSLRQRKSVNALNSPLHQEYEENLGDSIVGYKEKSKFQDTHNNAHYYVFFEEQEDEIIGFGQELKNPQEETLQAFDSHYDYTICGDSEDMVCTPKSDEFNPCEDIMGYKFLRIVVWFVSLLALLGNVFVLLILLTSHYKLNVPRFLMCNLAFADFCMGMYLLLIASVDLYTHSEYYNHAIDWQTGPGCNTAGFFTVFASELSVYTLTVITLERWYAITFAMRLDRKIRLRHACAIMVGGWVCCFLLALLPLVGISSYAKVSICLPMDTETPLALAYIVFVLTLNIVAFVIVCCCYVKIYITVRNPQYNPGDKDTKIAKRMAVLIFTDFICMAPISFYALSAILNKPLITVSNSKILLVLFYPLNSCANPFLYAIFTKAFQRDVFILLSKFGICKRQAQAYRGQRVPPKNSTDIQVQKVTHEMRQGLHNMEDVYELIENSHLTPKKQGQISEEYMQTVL
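HEK 293 cells stably expressing TSHR and a modified CNG channel, with CNG-only parental cells as counterscreen, were preloaded 60 min at room temperature with membrane potential dye containing 100 uM RO 20-1724. Compound exposure was 30 min, and depolarization was read as fluorescence at 590 nm.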
ERK AVP inh: qHTS Assay for Inhibitors of the ERK Signaling Pathway using a Homogeneous Screening Assay; HEK293-V1b, vasopressin-stimulated pERK AlphaScreen; Potency, µM (titrated, usually from 57.5 µM), usual class: inhibitors; 72,000 compounds, 0.99% hits; note: nearly all actives have a fitted effect of over 55% in size
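HEK293 cells stably expressing V1b receptor, preincubated 30 min at 37 °C with compound, then stimulated 5 min with 25 nM vasopressin. Phospho-ERK by AlphaScreen SureFire after 5 h RT; normalized to DMSO and vasopressin; AC50 by Hill fit.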
Ub-GFP proteasome: Ubiquitin-GFP Assay | 67,000 tested, under 10 active | Potency, µM (doses to about 45.9 µM), usual class: activators | Ubiquitin-GFP reporter cells, proteasome inhibition, GFP fluorescence; response scale: untreated = 0%, 10 µM MG-132 = 100%; active = well fitted activation curve with a large enough effect, not every such curve was filed as active; inconclusive = small, poorly fitted or top-dose-only effect, or another doubt; inactive = no such curve, though single readings can be large or run the other way
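U2OS cells stably expressing ubiquitin(G76V)-GFP, seeded overnight in 0.5% FBS medium, were exposed to compounds (qHTS, 46 uM to 2.9 nM) for 4 hr at 37 °C. GFP-positive cells were counted by laser cytometry (488 ex/515 em), normalized between basal and 10 uM MG-132.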
Hits are given with their value; n = inactive; u = inconclusive; x = not tested or not shown; [ ] = remark or other dose. Unless noted, calls come from the whole dose curve; as a rule, active = well fitted curve in the direction sought with a large enough effect; inconclusive = small, poorly fitted or top-dose-only effect, or another doubt; inactive = no such curve, though single readings can be large; an effect the other way counts as inactive or inconclusive.

SMILES	Epigenetic mod	HBB splice mod	HEK293 cAMP ctrl	TSHR agonist	ERK AVP inh	Ub-GFP proteasome
COc1ccc(S(=O)(=O)c2ccc(OC)c(OC)c2)cc1OC	n	n	u	u	16µM	n
O=C(Nc1ccccn1)c1cccc(S(=O)(=O)N2CCOCC2)c1	n	n	n	n	n	n
CCOC(=O)c1cc2cc(OC)ccc2[nH]1	n	x	x	x	x	x
Cc1nn(Cc2ccccc2)c2sc(C(=O)N3CCN(Cc4ccc5c(c4)OCO5)CC3)cc12	n	n	n	n	n	n
COC(=O)[C@@]1(Cc2ccc(F)cc2)[C@H]2c3cc(C(=O)N4CCCC4)n(Cc4ccc(C)c(F)c4F)c3C[C@H]2CN1C(=O)c1ccccc1	x	n	u	u	n	x
CCOC(=O)C1CCCN(C(=O)c2cnn3c(C(F)F)cc(-c4ccc(C)cc4)nc23)C1 (stereo not given)	n	n	7.9µM	u	n	n
CCn1c(SCC(=O)Nc2ccccc2C(=O)OC)nnc1-c1ccc(N)cc1	n	x	x	x	x	x
O=C(NCCN1CCN(C(=O)NC2CCCCC2)CC1)NC1CCCCC1	n	n	n	n	n	n
CC(C)Cn1c(N)c(C(=O)CSc2ccc3c(c2)OCCO3)c(=O)n(C)c1=O	n	n	u	u	2µM	n
COCC1C2CC[C@H]3C(OCc4ccc(OC)cc4)OC[C@]4(C)[C@H]3C2=C(CN4C(=O)OC(C)(C)C)[C@H](C)C1COC (stereo not given in full)	x	n	n	n	n	x
O=C(Nc1nc(-c2nc3ccccc3s2)cs1)c1ccc(S(=O)(=O)N2CCOCC2)cc1	n	n	u	u	3.16µM	n
O=C(CN1CCOCC1)Nc1ccccc1-c1ccccc1	n	n	n	n	n	n
Cc1nnc(SCC(=O)c2cc(C)n(-c3ccc4c(c3)OCO4)c2C)s1	n	n	16µM	u	n	n
Cc1ccccc1N1C(=O)c2cc(S(N)(=O)=O)c(Cl)cc2N[C@H]1C	n	n	n	n	n	n
Cc1ccc(-c2csc3ncn(/N=C/N(C)C)c(=O)c23)o1	n	n	n	n	n	n
COc1ccc2[nH]cc(CCNc3ccnc(-c4ccccc4Cl)n3)c2c1	n[9.22 µM]	n	n	n	40µM	n
COc1ccc(-c2cc(C(F)F)n3ncc(C(=O)N4CCSCC4)c3n2)cc1	n	n	u	u	n	n
O=C(c1ccncc1)N1CCC2(CCCN(c3ccccn3)C2)CC1	n[9.22 µM]	n	u	u	n	n
Cc1cccc(CNc2nc(-c3ccccc3CN(C)C)nc3ccccc23)c1	n[9.22 µM]	n	0.794µM	u	n	n
Cc1ccc(S(=O)(=O)N2Cc3ccccc3CC2C(=O)Nn2cnnc2)cc1 (stereo not given)	n	n	n	n	n	n
Nc1c(C(=O)OCC2CCCO2)c2nc3ccccc3nc2n1-c1ccc2c(c1)OCCO2 (stereo not given)	n	n	n	n	20µM	n
C/C(N)=C(/C#N)C(=O)CSc1nnc(SCc2ccc(Cl)cc2)s1	n	n	32µM	u	u	n
NCCCCCCN	x	n	n	n	n	x
COc1ccccc1-c1nc(NCc2ccccc2)c2ccccc2n1	n[9.22 µM]	n	u	u	u	n
c1ccc(CCNCc2ccco2)nc1	n[9.22 µM]	n[9.22 µM]	n[11.4 µM]	n[11.4 µM]	n[11.5 µM]	n[9.17 µM]
SMILES	Epigenetic mod	HBB splice mod	HEK293 cAMP ctrl	TSHR agonist	ERK AVP inh	Ub-GFP proteasome
COc1ccc(-c2nnc(SCC(=O)N(Cc3ccccc3)C(C)(C)C)o2)cc1OC	n	x	32µM	u	n	n
C=C[C@@]1(C)CC(=O)[C@@]2(O)[C@@]3(C)[C@@H](O)CCC(C)(C)[C@@H]3[C@H](OC(=O)CCN(C)C)[C@H](OC(C)=O)[C@@]2(C)O1	n	x	0.13µM	u	1µM	n
Cc1cc(=O)oc2c(C)c(OCC(=O)N(C)C)ccc12	n	n	n	n	n	n
COC(=O)c1ccccc1NC(=O)c1ccccc1OC	n	x	16µM	u	n	n
CC1CCCCN1c1nc(-c2ccncc2)nc2ccccc12 (stereo not given)	n	n[1.84 µM]	25µM	u	32µM	n
COc1ccccc1CNc1cc(-c2ccccc2C)ncn1	n[9.22 µM]	n	16µM	u	n	n
C[C@@H](C[C@H](N)C(=O)O)C(=O)O	n[9.22 µM]	n[9.22 µM]	n[11.4 µM]	n[11.4 µM]	n[11.5 µM]	n[9.17 µM]
COc1ccc(NC(=O)N2CCC3(CC2)CCN(S(C)(=O)=O)CC3)cc1	n[9.22 µM]	n	n	n	n	n
Cn1cnc([N+](=O)[O-])c1[Se]c1nc(N)nc2c1ncn2[C@@H]1O[C@@H](CO)[C@H](O)[C@@H]1O	n[9.22 µM]	n[9.22 µM]	n[11.4 µM]	n[11.4 µM]	n[11.5 µM]	n[9.17 µM]
Cc1nnc(NC(=O)CSc2cn(CCNC(=O)c3ccccc3)c3ccccc23)s1	x	n	n	n	x	n
CC(=O)c1cc(-c2ccccc2)n(CC(=O)NCc2cccs2)c1C	n	n	16µM	u	n	n
C=C(C)COc1ccc2c(C)c(C)c(=O)oc2c1OCC(=C)C	n	n	u	u	n	n
COc1ccc2[nH]cc(CCNc3cc(-c4ccccc4Cl)ncn3)c2c1	n[9.22 µM]	n	n	n	u	n
COc1ccc(NC(=O)CSc2nnc(-c3ccoc3C)n2CCc2ccccc2)cc1	n	n	n	25.1µM	n	n
Cc1occc1-c1nnc(SCC(=O)Nc2ccccc2)n1Cc1ccccc1	n	n	u	u	n	n
COCCNc1cc(-c2ccccc2C(F)(F)F)ncn1	n[9.22 µM]	n	0.32µM	u	n	n
O=C(Oc1cccc2cccnc12)c1ccc(Br)o1	5µM	x	n	n	n	n
Cc1c(O)ccc2c3c(c(=O)oc12)CCCC3	n	n	n	n	16µM	n
O=C(O)CCC(=O)N1CCN(c2cccc(Cl)c2)CC1	n	n	n	n	n	n
O=C(O)CNc1ccc(C(=O)O)cc1	n[9.22 µM]	n[9.22 µM]	n[11.4 µM]	n[11.4 µM]	n[11.5 µM]	n[9.17 µM]
CNCC[C@@H](Oc1ccccc1C)c1ccccc1	n	x	32µM	u	n	n
